Measured values from PubChem BioAssay AID1159580 (chemical genetic matrix, 2015).
Among all 5,500 compounds or so, about 2,000 (36%) were called active. Not shown: some 18% with an inconclusive outcome. Cut-off read from the data, not from the text of the source: active = normalized growth mostly below about 0.91 (no sharp cut-off); inconclusive = no clear call, values can overlap the other calls; inactive = mostly above about 0.92. The list shows a part of the results.

Assay: chemical genetic growth profiling, strain panel (AID 1159580);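 note: tested at 20 µM; growth read once vehicle control cultures reached saturation at 30 °C; 1 = growth at the plate median or of vehicle wells; lower values mean less growth of the strain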
Details: growth OD
[1] = S. cerevisiae deletion strains, locus YAL013W, strain DEP1, stronger effect = lower value
[2] = S. cerevisiae deletion strains, locus YBR229C, strain ROT2, stronger effect = lower value
[3] = S. cerevisiae deletion strains, locus YCL061C, strain MRC1, stronger effect = lower value
[4] = S. cerevisiae deletion strains, locus YDL101C, strain DUN1, stronger effect = lower value
[5] = S. cerevisiae deletion strains, locus YDR150W, strain NUM1, stronger effect = lower value
[6] = S. cerevisiae deletion strains, locus YEL061C, strain CIN8, stronger effect = lower value
[7] = S. cerevisiae deletion strains, locus YGR078C, strain PAC10, stronger effect = lower value
[8] = S. cerevisiae deletion strains, locus YHR030C, strain SLT2, stronger effect = lower value
[9] = S. cerevisiae deletion strains, locus YHR087W, strain rtc3, stronger effect = lower value
[10] = S. cerevisiae deletion strains, locus YJL187C, strain SWE1, stronger effect = lower value
[11] = S. cerevisiae deletion strains, locus YJR043C, strain POL32, stronger effect = lower value
[12] = S. cerevisiae deletion strains, locus YJR075W, strain HOC1, stronger effect = lower value
[13] = S. cerevisiae deletion strains, locus YLR039C, strain RIC1, stronger effect = lower value
[14] = S. cerevisiae deletion strains, locus YLR058C, strain SHM2 (second series), stronger effect = lower value
[15] = S. cerevisiae deletion strains, locus YLR085C, strain ARP6, stronger effect = lower value
[16] = S. cerevisiae deletion strains, locus YLR262C, strain YPT6, stronger effect = lower value
[17] = S. cerevisiae deletion strains, locus YML094W, strain GIM5, stronger effect = lower value
[18] = S. cerevisiae deletion strains, locus YMR219W, strain ESC1, stronger effect = lower value
[19] = S. cerevisiae deletion strains, locus YMR263W, strain SAP30, stronger effect = lower value
[20] = S. cerevisiae deletion strains, locus YMR307W, strain GAS1, stronger effect = lower value
[21] = S. cerevisiae deletion strains, locus YNL128W, strain TEP1, stronger effect = lower value
[22] = S. cerevisiae deletion strains, locus YNL153C, strain GIM3, stronger effect = lower value
[23] = S. cerevisiae deletion strains, locus YNL298W, strain CLA4 (second series), stronger effect = lower value
[24] = S. cerevisiae deletion strains, locus YNL322C, strain KRE1, stronger effect = lower value
[25] = S. cerevisiae deletion strains, locus YNR030W, strain Alg12, stronger effect = lower value
[26] = S. cerevisiae deletion strains, locus YOL006C, strain TOP1, stronger effect = lower value
[27] = S. cerevisiae deletion strains, locus YPL055C, strain LGE1, stronger effect = lower value
[28] = S. cerevisiae deletion strains, locus YPL241C, strain CIN2, stronger effect = lower value
[29] = S. cerevisiae deletion strains, locus YPR135W, strain CTF4, stronger effect = lower value
[30] = S. cerevisiae deletion strains, locus YDL134C, strain PPH21, stronger effect = lower value
[31] = S. cerevisiae deletion strains, locus YKL190W, strain CNB1, stronger effect = lower value

Measured: normalized growth

O=C(O)c1cnn(-c2ccccc2)c1C(F)(F)F
inactive: [1] 1.01 | [2] 0.988 | [3] 0.995 | [4] 0.998 | [5] 1.02 | [6] 0.996 | [7] 0.99 | [8] 1.01 | [9] 0.98 | [10] 0.993 | [11] 0.992 | [12] 1.02 | [13] 1.03 | [14] 1.01 | [15] 1.05 | [16] 0.955 | [17] 1.02 | [18] 1 | [19] 0.989 | [20] 0.979 | [21] 1.01 | [22] 0.984 | [23] 1.01 | [24] 0.999 | [25] 1.01 | [26] 1.04 | [27] 1.04 | [28] 1.01 | [29] 1

N#Cc1cnn(-c2ccccc2)c1-n1cccc1
active: [8] 0.626
inactive: [1] 0.976 | [2] 0.988 | [3] 0.959 | [4] 1.01 | [30] 0.999 | [5] 0.873 | [6] 1.02 | [7] 0.974 | [9] 1.02 | [10] 0.976 | [11] 0.978 | [12] 0.988 | [31] 0.985 | [13] 0.859 | [14] 0.974 | [15] 0.933 | [16] 0.883 | [17] 0.984 | [18] 0.981 | [19] 0.964 | [22] 0.994 | [23] 0.967 | [24] 0.989 | [25] 0.956 | [26] 0.938 | [27] 0.969 | [28] 0.953 | [29] 0.82

CC1(O)/C=C/C=C(\CO)C2CC(C)(C)C2(O)CC1 (centres undefined)
inactive: [1] 1.02 | S. cerevisiae deletion strains, locus YBR021W, strain FUR4, stronger effect = lower value 1.02 | [2] 1.01 | S. cerevisiae deletion strains, locus YCL029C, strain bik1, stronger effect = lower value 1 | S. cerevisiae deletion strains, locus YDL035C, strain GPR1, stronger effect = lower value 1.01 | S. cerevisiae deletion strains, locus YDL074C, strain BRE1, stronger effect = lower value 1.03 | [4] 1.02 | [30] 1.02 | S. cerevisiae deletion strains, locus YDL185W, strain tfp1, stronger effect = lower value 1 | S. cerevisiae deletion strains, locus YDL192W, strain arf1, stronger effect = lower value 1 | S. cerevisiae deletion strains, locus YDR101C, strain arx1, stronger effect = lower value 0.976 | [5] 1.02 | S. cerevisiae deletion strains, locus YDR162C, strain NBP2, stronger effect = lower value 1.04 | S. cerevisiae deletion strains, locus YDR318W, strain mcm21, stronger effect = lower value 0.993 | S. cerevisiae deletion strains, locus YDR388W, stronger effect = lower value 0.998 | S. cerevisiae deletion strains, locus YDR502C, strain sam2, stronger effect = lower value 1.01 | [6] 1.01 | S. cerevisiae deletion strains, locus YER110C, stronger effect = lower value 0.998 | S. cerevisiae deletion strains, locus YER155C, strain BEM2, stronger effect = lower value 1 | S. cerevisiae deletion strains, locus YER167W, strain BCK2, stronger effect = lower value 1.02 | S. cerevisiae deletion strains, locus YGL078C, strain dbp3, stronger effect = lower value 1 | S. cerevisiae deletion strains, locus YGL086W, strain mad1, stronger effect = lower value 1 | S. cerevisiae deletion strains, locus YGL248W, strain PDE1, stronger effect = lower value 1.01 | [7] 1.02 | S. cerevisiae deletion strains, locus YGR135W, strain pre9, stronger effect = lower value 0.999 | S. cerevisiae deletion strains, locus YGR229C, strain SMI1, stronger effect = lower value 1.02 | S. cerevisiae deletion strains, locus YGR252W, strain gcn5, stronger effect = lower value 0.956 | [8] 1 | S. cerevisiae deletion strains, locus YHR079C, strain IRE1 (second series), stronger effect = lower value 1 | S. cerevisiae deletion strains, locus YHR094C, strain hxt1, stronger effect = lower value 1.01 | S. cerevisiae deletion strains, locus YHR129C, strain ARP1, stronger effect = lower value 1.01 | S. cerevisiae deletion strains, locus YHR200W, strain rpn10, stronger effect = lower value 1 | S. cerevisiae deletion strains, locus YIL066C, strain RNR3, stronger effect = lower value 1.01 | S. cerevisiae deletion strains, locus YIL073C, strain SPO22, stronger effect = lower value 1.02 | S. cerevisiae deletion strains, locus YIL125W, strain kgd1, stronger effect = lower value 0.998 | S. cerevisiae deletion strains, locus YIR030C, strain dcg1, stronger effect = lower value 1.01 | S. cerevisiae deletion strains, locus YJL095W, strain BCK1, stronger effect = lower value 1 | S. cerevisiae deletion strains, locus YJL134W, strain LCB3, stronger effect = lower value 1.01 | S. cerevisiae deletion strains, locus YJL168C, strain set2, stronger effect = lower value 1 | S. cerevisiae deletion strains, locus YJL187C, strain SWE1 (second series), stronger effect = lower value 1.02 | [11] 0.995 | [12] 1.01 | S. cerevisiae deletion strains, locus YKL009W, strain mrt4, stronger effect = lower value 0.991 | S. cerevisiae deletion strains, locus YKL068W, stronger effect = lower value 1.01 | S. cerevisiae deletion strains, locus YKL085W, strain MDH1 (second series), stronger effect = lower value 1.02 | S. cerevisiae deletion strains, locus YKL085W, strain MDH1, stronger effect = lower value 1.02 | [31] 1.01 | S. cerevisiae deletion strains, locus YKR001C, strain vps1, stronger effect = lower value 1 | [13] 0.977 | S. cerevisiae deletion strains, locus YLR058C, strain SHM2, stronger effect = lower value 1.01 | S. cerevisiae deletion strains, locus YLR102C, strain apc9, stronger effect = lower value 1 | [16] 1.05 | S. cerevisiae deletion strains, locus YLR268W, strain sec22, stronger effect = lower value 0.986 | S. cerevisiae deletion strains, locus YLR330W, strain CHS5, stronger effect = lower value 1.01 | S. cerevisiae deletion strains, locus YLR342W, strain FKS1 (second series), stronger effect = lower value 1.02 | S. cerevisiae deletion strains, locus YLR371W, strain rom2, stronger effect = lower value 1 | S. cerevisiae deletion strains, locus YLR418C, strain cdc73, stronger effect = lower value 0.989 | S. cerevisiae deletion strains, locus YML016C, strain PPZ1, stronger effect = lower value 1.01 | S. cerevisiae deletion strains, locus YML032C, strain rad52, stronger effect = lower value 0.979 | S. cerevisiae deletion strains, locus YML124C, strain tub3, stronger effect = lower value 1 | S. cerevisiae deletion strains, locus YMR078C, strain ctf18, stronger effect = lower value 1.01 | S. cerevisiae deletion strains, locus YMR223W, strain ubp8, stronger effect = lower value 0.994 | [19] 1.02 | [20] 1.02 | S. cerevisiae deletion strains, locus YNL067W, strain RPL9B, stronger effect = lower value 1.01 | [21] 1.03 | [22] 1.02 | S. cerevisiae deletion strains, locus YNL233W, strain BNI4, stronger effect = lower value 1.02 | S. cerevisiae deletion strains, locus YNL250W, strain rad50, stronger effect = lower value 1.02 | S. cerevisiae deletion strains, locus YNL271C, strain bni1, stronger effect = lower value 0.995 | S. cerevisiae deletion strains, locus YNL298W, strain CLA4, stronger effect = lower value 0.993 | S. cerevisiae deletion strains, locus YNL307C, strain MCK1, stronger effect = lower value 0.997 | [24] 1.02 | S. cerevisiae deletion strains, locus YNR052C, strain pop2, stronger effect = lower value 0.998 | [26] 1.06 | S. cerevisiae deletion strains, locus YOL012C, strain htz1 0.828 | S. cerevisiae deletion strains, locus YOL147C, strain pex11, stronger effect = lower value 1.01 | S. cerevisiae deletion strains, locus YOR061W, strain CKA2, stronger effect = lower value 1.02 | S. cerevisiae deletion strains, locus YOR069W, strain VPS5, stronger effect = lower value 1.01 | S. cerevisiae deletion strains, locus YOR136W, strain idh2, stronger effect = lower value 0.997 | S. cerevisiae deletion strains, locus YOR144C, strain elg1, stronger effect = lower value 0.999 | S. cerevisiae deletion strains, locus YOR184W, strain ser1, stronger effect = lower value 0.994 | S. cerevisiae deletion strains, locus YOR316C, strain cot1, stronger effect = lower value 1 | [27] 1.05 | [28] 1.02 | S. cerevisiae deletion strains, locus YPR119W, strain clb2, stronger effect = lower value 0.992 | S. cerevisiae deletion strains, locus YPR141C, strain kar3, stronger effect = lower value 1 | S. cerevisiae deletion strains, locus YPR163C, strain tif3, stronger effect = lower value 1 | S. cerevisiae deletion strains, locus YPR167C, strain met16, stronger effect = lower value 1.01 | S. cerevisiae deletion strains, strain wtn01, stronger effect = lower value 0.995 | S. cerevisiae strains, strain wild type, stronger effect = lower value 1.01
